{
  "source": "the supplement of paper PMC12632987",
  "binders": {"B1": {"name": "traf2_out_17_162_1579 (protein)", "chain": "SELEEKLKELEEKLKELEKELKRFKEELKNLENKSKEELTDLLVEVSEARREALQLAEELKKLEKEIGEEKAKELIEKAEEIAEEFQRIANEIYKELLKK"}, "B2": {"name": "traf2_out_6_156_2416 (protein)", "chain": "MVEEILKEALEKVKELIKELAKAPESKKIQYISKIAGTAYRALQKLREAGASLEEIEEFAKRFLEETKKLAKEAGLPEDTINLLLSALQAVFDVAIAEAK"}, "B3": {"name": "traf2_out_6_3_2523 (protein)", "chain": "SEESLREDARRVLEGMGITTAEQLRRLVRAEVNAVRRLVSRPDTDEADLAGAESVLALAEAVVDVAAEELPDLTEEQVAELRALIEEARKLVEEKRAELA"}, "B4": {"name": "traf2_out_17_178_1720 (protein)", "chain": "SKEEYRKKISELTDKLIDLAEAAAARLLALARAEGTLSPEELAALEAARRRGSPNDTLALMRRVAPRLRSAAEAEALLADFEAQSKALAKEIAELYEKYE"}, "B5": {"name": "traf2_out_13_95_1103 (protein)", "chain": "SEETAKKIMEVADKMLDKVEELLEKLLEKAKKAGKLEEEIEKALHLARYQSINEAIHLLKELAKKYPEFKEELEETIKEIEALRKQAGKEVAKIIKEEKE"}, "B6": {"name": "traf2_out_13_95_1096 (protein)", "chain": "SKELAEKIMEIADKMLDEVEKLLEELLKEAKKAGKLEEEVTEALNLARYRSINEAIHLLEELAKKHPEFKELYEKTIKEIKEIIKEAGKEVAKLIKEEKE"}, "B7": {"name": "traf2_out_6_3_2524 (protein)", "chain": "SEESLRADARKILEGMGITTAEQLRTLVTAEVNAVRQLVSRPDTDRADLAGARSVLALSRAIVDVAAETLPDLTPEQVAALRALIAAAEELIAAREAELA"}, "B8": {"name": "traf2_out_16_104_1376 (protein)", "chain": "SAATDAAFQAIIARLEAIAERAQRLANELMKLYEKASPEEKEKISDALVEVSELRRRALAAAEAVRQAQAAGGDLAEAQATLAELEARLAEAEARVEELK"}, "B9": {"name": "traf2_out_11_169_872 (protein)", "chain": "KEAEKNRKLNDFALELNDEAKEKLKEFALKLAKELGLDVEEVKKIFEENKNKSLSAVAAALIKYFKEKGKEDAAAKIEKKYEELKEEINKKTSEKIKELE"}, "B10": {"name": "traf2_out_3_89_2287 (protein)", "chain": "SEEREKKIEELRRIIDRYLKGFEKSARRVAKEMLEEGYSLDTLEGVLNASKTALVEEIRRLAKERGLSEEDIKELVEEATKRLDEIVDKILEEAKKARAE"}, "B11": {"name": "traf2_out_19_16_1983 (protein)", "chain": "AEEEAERLLAEMRRHLDEALRLAEETVANLDKLSRDELMDRLVEISELVRRAQEALQRALELLADDPERRAAIRAEYDERLDRINRLMTKIVDRLLELLK"}, "B12": {"name": "traf2_out_11_79_931 (protein)", "chain": "SEKRKELEELIKKALKLVEELIKKLKEGNISEEEFAKTIEEILELLQRAMQLALELGLSDVLVLLSEARRHVLLSRTRNLEELEKAAKYLKEALKELEKE"}, "B13": {"name": "traf2_out_18_167_1826 (protein)", "chain": "SEEAEKKINELRDKLIEYSEIRRLALAAIEALRTDPAAAEAALAAVIAALEKVPEFRPDAERLKALPREELPAALEEIAERAQRKMNEIYKEIEEIKKKA"}, "B14": {"name": "traf2_out_6_3_2531 (protein)", "chain": "DRESLLADARKVLENMGITTAAELQRLVEAEVRAIRQLISRPDVDRADLAGARSVIALARAMVEVAAETLPDFTPEQQARLQALLAEAEELVRRREEELA"}, "B15": {"name": "traf2_out_20_3_2095 (protein)", "chain": "EELEKELEKALKEAAKLIKKAIALADPETAARLEALLKRLKAAEKLPLEDRLVALSAVRRELLALAEEARAAGREELAKLLEEAAEEVNRAMNLAYKIIE"}, "B16": {"name": "traf2_out_9_17_2611 (protein)", "chain": "SAEEEELKERLLEAIEEVLKELVEKGYITEEEAEEILKKVKELIEKGASPDEIIAEFLGMIASILLTKSNLSLPEANKIVGEAYRRLQERLEKIEKELAE"}, "B17": {"name": "traf2_out_16_104_1406 (protein)", "chain": "AAATQAAFDAIIAELNKIAEELGKIANKIYKKMETASPELKEKLTDALVDASELRRQALEAAVAAAQARATGGDLAAAQATLAELKKKAEEVKKKAEELF"}, "B18": {"name": "traf2_out_14_149_1255 (protein)", "chain": "SETEKKRKALEEARALMEEIAAILEAALAAGSTEVDRERLRALVEEARAILREQGFVLGHLLAIEEMLATTEEFTLADIEALLAEVRRAAESLAVLAEML"}, "B19": {"name": "traf2_out_6_3_2517 (protein)", "chain": "MEESIRKDARTVLENMGITTVEQLKKLVEANVNAVKKLVSRKDVDRADLAAANSVLNLTRAMVEVAAETLPDLTEEDVKEMNALIDEARELIEKKKKELE"}, "B20": {"name": "traf2_out_20_38_2040 (protein)", "chain": "EEEKEEEERLLEIAKKATEVADKTEAWVEEKLAAGVSPEEIIAETKKLITEKLAAIGKEEEAKELIERLDTLAAAGEVRRGVVLVMARAAAIVYQKEQEE"}, "B21": {"name": "traf2_out_20_3_2223 (protein)", "chain": "EELKREIEEELRKIEELLEKAKPLLPEEDYKKLKELLEKAREALETDLTDALVYLSELRRLALELAQEARAAGNEELAKLLEEMAERANRAAGLVLKAIE"}, "B22": {"name": "traf2_out_14_166_1275 (protein)", "chain": "MSPEEIERIRKIVDELEPLTDAAVARLEAILAANADKLTPEQLARVRALLDLARRNIGSSAINAIREIAAIFAAAGLAEAAAAARALADELEAKLKELNK"}, "B23": {"name": "traf2_out_18_167_1835 (protein)", "chain": "EEEKEKKRNELLDEMIDISEHYRAAIEYLELLAKDPKEAEAKKEEYMKKIDKDPELVAKIKEVLALPDEERKKAAKALADEVYDERQKKMQELWDKREAV"}, "B24": {"name": "traf2_out_20_38_2012 (protein)", "chain": "SEEEKEKEKEEKLIEHANEAYDRAEAWVAALQAAGKSVAEIAAEAKKRIRELLTAHGLEEEAEELIEDVDRVLDSPDAERLIVQILARAETLVFQKELQK"}, "B25": {"name": "traf2_out_13_95_1095 (protein)", "chain": "SAEVAAKINAIADKMLDEVLKILEELLKKMEKAGKLVEEVKEALDLAEKRSINEAIHLLKELAKKYPEFKEEFEEAIKKIEEIKREAGREVAKILKEEEE"}, "B26": {"name": "traf2_out_15_48_1341 (protein)", "chain": "SVEELRAVASEIADEIDAAKDAVAAELEALRPSAAPEQRAPLAEAIDAARHGRGQNTVLALLDRLEPLLAPEQAARVAALRDRLRAVVRAASARMAEVLK"}, "B27": {"name": "traf2_out_18_3_1931 (protein)", "chain": "SEEERKEVSDKIDEIVDDARARAERELERAREELPEKREEIDRLRAALEAGAAPFGILDALAELYEEAGKEEEAKEIEEYLSEKRKEMQELVDEYEKLIK"}, "B28": {"name": "traf2_out_11_169_847 (protein)", "chain": "EQEEKNRQIIDKALELEDKAKEELKKHALALAREAGLDVAEVEAIFEKHKGKSLSAIAAALIRWFREQGKEEAAAAVEAKYEELKEEINKKMTEFLKELE"}, "B29": {"name": "traf2_out_11_169_812 (protein)", "chain": "EEKEKNRKINDFALELNDEAKKELLKHAKALAKKAGLDVAEVEAIFEKHKNSSLSAVAAALIAYFKSKGKEEEAAAVLAKYEELKEEINKKVTEKIKELE"}},
  "note": "In all, about 1,800 sequences were measured (“median log2 fold change of GCK-ALFA target abundance (FLAG IP / Myc IP barcode read proportion)”: median about 0.14, lowest 2% from about -0.84 on). This excerpt belongs to a sample that is enriched for the lowest values.",
  "data": [
    {"molecular_target": "T1, TRAF2, Q12933", "T1 chain": "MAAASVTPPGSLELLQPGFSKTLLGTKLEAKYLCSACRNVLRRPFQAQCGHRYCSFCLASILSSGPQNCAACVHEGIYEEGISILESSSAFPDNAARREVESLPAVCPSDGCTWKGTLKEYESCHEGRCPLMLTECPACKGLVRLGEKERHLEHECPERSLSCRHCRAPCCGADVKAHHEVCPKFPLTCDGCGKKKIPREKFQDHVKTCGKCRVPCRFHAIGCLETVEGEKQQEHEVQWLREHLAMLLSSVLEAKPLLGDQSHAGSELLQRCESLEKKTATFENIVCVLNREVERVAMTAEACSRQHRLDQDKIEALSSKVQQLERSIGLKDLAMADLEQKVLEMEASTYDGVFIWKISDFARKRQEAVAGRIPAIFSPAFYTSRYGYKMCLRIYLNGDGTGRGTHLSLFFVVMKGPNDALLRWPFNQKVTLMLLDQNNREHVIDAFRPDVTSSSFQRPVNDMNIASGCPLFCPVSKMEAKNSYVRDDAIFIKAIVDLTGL", "experiment": "median log2 fold change of GCK-ALFA target abundance (FLAG IP / Myc IP barcode read proportion) (log2 ratio); each designed protein is fused to an ALFA-tag nanobody in HEK293 cells to bring the named protein to FLAG-tagged glucokinase (GCK); Myc marks an untargeted standard; higher = target protein stabilised (more abundant)", "details": "target protein: 3xFLAG-MCP-GCK-ALFA reporter; HEK293 landing pad (RPLP)", "how_it_was_run": "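HEK293 landing-pad cells received a recombined binder library fused to the ALFA nanobody and were induced with 2 μg mL^−1 doxycycline, then transfected with a plasmid encoding a FLAG-tagged target and a Myc-tagged standard. Lysates were collected after 48 h for anti-FLAG and anti-Myc immunoprecipitation, and the circular RNA barcodes were reverse transcribed, amplified and sequenced. Target abundance for each binder is the median log2 ratio of FLAG to Myc barcode read proportions. Barcodes had to reach a proportion of at least 10^−7 in both replicates, each binder needed at least 3 barcodes per replicate, a pseudocount of 10^−6 was applied, and the two replicates were pooled.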", "values": [
      {"binder": "B1", "median log2 fold change": 0.462},
      {"binder": "B2", "median log2 fold change": -0.0768},
      {"binder": "B3", "median log2 fold change": -0.222},
      {"binder": "B4", "median log2 fold change": 0.2},
      {"binder": "B5", "median log2 fold change": -1.3},
      {"binder": "B6", "median log2 fold change": -0.702},
      {"binder": "B7", "median log2 fold change": -0.125},
      {"binder": "B8", "median log2 fold change": 0.417},
      {"binder": "B9", "median log2 fold change": 0.289},
      {"binder": "B10", "median log2 fold change": -0.239},
      {"binder": "B11", "median log2 fold change": -0.215},
      {"binder": "B12", "median log2 fold change": 0.265},
      {"binder": "B13", "median log2 fold change": 0.154},
      {"binder": "B14", "median log2 fold change": -0.925},
      {"binder": "B15", "median log2 fold change": -0.0878},
      {"binder": "B16", "median log2 fold change": 0.0354},
      {"binder": "B17", "median log2 fold change": 0.196},
      {"binder": "B18", "median log2 fold change": -0.105},
      {"binder": "B19", "median log2 fold change": -1.1},
      {"binder": "B20", "median log2 fold change": 0.281},
      {"binder": "B21", "median log2 fold change": 0.163},
      {"binder": "B22", "median log2 fold change": 0.268},
      {"binder": "B23", "median log2 fold change": 0.297},
      {"binder": "B24", "median log2 fold change": 0.283},
      {"binder": "B25", "median log2 fold change": -0.132},
      {"binder": "B26", "median log2 fold change": 0.194},
      {"binder": "B27", "median log2 fold change": 0.304},
      {"binder": "B28", "median log2 fold change": -0.218},
      {"binder": "B29", "median log2 fold change": 0.302}
    ]}
  ]
}
